TIM10 inh – growth inhibitors of isogenic TIM10 control yeast, primary screen, counter-screen for tim10-1 yeast inhibitor project, luminescence, uHTS. S. cerevisiae TIM10 strain growth, BacTiter-Glo luminescence, 24 h. inhibition, % at 10 µM. 1.4% of 330,000 active. AID 463195, 2010;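 active = inhibition of 40% or more at the single tested concentration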;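 note: wild-type TIM10 isogenic control strain grown at permissive 25 °C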
PfHsp90 yeast 2 – growth inhibition of PfHsp90-expressing yeast, primary screen, antimalarial PfHsp90 inhibitor project, S. cerevisiae, BacTiter-Glo luminescence, single point, set 2; 0.32% of 310,000 active; BacTiter-Glo ATP, 48 h; yeast lacking PDR1 and PDR3 efflux regulators; inhibition, % at 9.4 µM;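 active = every replicate shows inhibition above about 80%, whatever the replicate mean, limit read from the data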;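 note: 0% = DMSO neutral controls and 100% = 20 µM radicicol positive controls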
B2AR ag – beta2AR agonists driving receptor internalization, primary screen, cell-based, FAP fluorogen, flow cytometry; Beta-2 adrenergic receptor (Homo sapiens), P07550; Am2.2-beta2AR cells; AID 504454, 2011; response, % (test concentration not listed); 0.43% of 340,000 active;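 active = response above a set limit, near 3 SD of response in nonfluorescent compounds, cut at about 42% in these data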
Target sequence (P07550 whole entry, looked up): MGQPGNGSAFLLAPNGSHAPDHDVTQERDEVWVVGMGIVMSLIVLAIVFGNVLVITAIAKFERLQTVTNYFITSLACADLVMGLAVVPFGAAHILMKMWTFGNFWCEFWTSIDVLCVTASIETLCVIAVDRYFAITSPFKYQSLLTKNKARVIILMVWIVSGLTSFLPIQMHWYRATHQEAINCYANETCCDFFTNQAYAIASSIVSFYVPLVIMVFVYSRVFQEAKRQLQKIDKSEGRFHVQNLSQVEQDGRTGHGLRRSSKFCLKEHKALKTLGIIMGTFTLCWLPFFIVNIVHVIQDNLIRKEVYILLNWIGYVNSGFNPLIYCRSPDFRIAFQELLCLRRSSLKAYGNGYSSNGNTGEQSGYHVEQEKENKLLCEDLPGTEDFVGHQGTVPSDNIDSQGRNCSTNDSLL
tim10-1 inh – growth inhibitors of tim10-1 mutant yeast, primary screen, luminescence, uHTS; S. cerevisiae tim10-1 ts strain growth, BacTiter-Glo, 24 h; inhibition, % at 20 µM; 2.2% of 330,000 active; AID 463190, 2010;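 active = inhibition of at least 40%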;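 note: mutant grown at 25 °C; 0% = DMSO wells with yeast and 100% = wells holding no yeast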
tim23-1 inh – growth inhibitors of tim23-1 mutant yeast, primary screen, luminescence, uHTS. 1.3% of 330,000 active. inhibition, % at 20 µM. S. cerevisiae tim23-1 growth, BacTiter-Glo luminescence, 24 h;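 active = growth inhibition of the mutant yeast at or above 50%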;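 note: temperature-sensitive mutant grown at 25 °C; plate controls were DMSO-treated mutant yeast for no effect and medium wells lacking yeast for full effect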
tim23-1 conf – tim23-1 mutant yeast growth inhibitors, confirmation, luminescence, single concentration. shares compounds with tim23-1 inh. S. cerevisiae tim23-1 growth, BacTiter-Glo luminescence, 24 h. inhibition, % at 20 µM. 83% of 4,400 active. AID 463218, 2010;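 active = inhibition above about 39% in either of two replicate wells at 20 µM, limit read from the data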;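 note: temperature-sensitive tim23-1 mutant grown at 25 °C; 0% = DMSO wells with yeast and 100% = medium wells without yeast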
* hit, by the source's call; . = not tested or not shown. Only some compounds are listed: those with a hit (about 3.8% of all), similar ones and a draw of the others.

SMILES | TIM10 inh | PfHsp90 yeast 2 | B2AR ag | tim10-1 inh | tim23-1 inh | tim23-1 conf
O=C(Cn1ncc(Cl)c(Cl)c1=O)c1ccc2c(c1)OCCO2 | -27 | -3 | 13 | -34 | 58* | 31
O=C(Nc1ccc2c(c1)OCCO2)c1cccc(Cl)c1 | 33 | 21 | -4 | -6 | 51* | 57*
O=CNc1ccc2c(c1)Cc1cccc(NC=O)c1-2 | . | -23 | 0 | . | . | .
Cc1ccnc(NC(=O)c2ccc(OCc3c(C)noc3C)cc2)c1 | 8 | . | 0 | -3 | -7 | .
CC(C)Cc1nc(SCC(=O)N2CCCC2)c2c(=O)n(C)c(=O)n(C)c2n1 | -6 | 30 | -23 | 17 | 26 | .
COc1ccc(C(=O)NC2c3ccccc3-c3ccccc32)cc1 | -9 | -1 | 1 | 7 | -15 | .
CN(CC(=O)Nc1ccccc1Cl)C(=O)c1ccc(N2C(=O)CCC2=O)cc1 | 3 | . | 3 | -5 | -1 | .
O=C(/C=C/c1ccccc1Br)c1ccc2c(c1)OCO2 | 2 | 0 | 11 | 5 | 28 | .
CC(C)CCC1(C)NC(=O)N(CC(=O)c2ccc[nH]2)C1=O (centres undefined) | 11 | 10 | 19 | 3 | 15 | .
COc1ccc(S(N)(=O)=O)cc1C(=O)OCC(=O)N1CC(=O)Nc2ccccc21 | -1 | 6 | 5 | -9 | 2 | .
Nc1c(Cl)cc(N=Nc2ccccc2)cc1Cl | . | . | 2 | . | . | .
O=C(/C=C/c1cccnc1)c1ccccc1O | -4 | -35 | 15 | 36 | 51* | 50*
Cc1ccc(OCC(=O)N2CCCC(CO)(CCOc3ccccc3)C2)cc1 (centres undefined) | 7 | -17 | 0 | 29 | 31 | .
CC(C)C(=NO)c1ccccc1 | . | -7 | 3 | . | . | .
COc1ccc(S(=O)(=O)N2CCOCC2)cc1NC(=O)CCOc1ccc(C(C)(C)C)cc1 | 1 | 12 | 8 | 1 | -5 | .
O=C(COC(=O)c1ccc(O)cc1O)c1ccc(Cl)cc1 | -24 | -14 | -2 | -14 | 63* | 43*
Cc1cccc(C(=O)NC(=S)Nc2ccccc2C(F)(F)F)c1 | 22 | -31 | -3 | 30 | 51* | 38*
O=C(O)c1c[nH]c2c([N+](=O)[O-])cccc2c1=O | . | . | 3 | . | . | .
COc1ccc(OC)c(NC(=O)c2nc(S(=O)(=O)Cc3ccccc3)ncc2Cl)c1 | 34 | 100* | 38 | 11 | 73* | -43
O=C(Nc1ncc([N+](=O)[O-])s1)c1ccc2c(c1)OCO2 | 35 | 53 | 16 | 34 | 57* | 59*
CCCCNc1c(-c2ccc(OC)c(SC(C)CC)c2)nc2ccc(C)cn12 (centres undefined) | 3 | -7 | 39 | 4 | 54* | 41*
CC(=O)n1cc(N(C(=O)CCl)c2ccc([N+](=O)[O-])cc2)c2ccccc21 | 36 | 3 | 61* | 32 | 64* | 49*
O=C(Cc1ccccc1)Nc1ccccc1C(=O)NCC1CCCO1 (centres undefined) | 4 | 14 | -10 | 6 | 6 | .
COc1ccccc1-c1sc2ccccc2c1-c1ccc(O)cc1 | 33 | 114* | 1 | -19 | 55* | 4
CCOc1cc(NC(=O)c2ccco2)c(OCC)cc1NC(=O)c1cc(OC)c(OC)c(OC)c1 | -18 | -20 | 1 | 14 | -5 | .
SMILES | TIM10 inh | PfHsp90 yeast 2 | B2AR ag | tim10-1 inh | tim23-1 inh | tim23-1 conf
Cc1cccc(NS(=O)(=O)c2c(C)nc3scc(C)n3c2=O)c1 | 14 | -1 | 5 | 21 | 40 | .
C=CCC1Cc2c(Br)cccc2C(CC=C)N1 (centres undefined) | 20 | 10 | -2 | 33 | 53* | 46*
O=C(C1CCN(S(=O)(=O)c2ccc(F)cc2)CC1)N1CCCC(C(F)(F)F)C1 (centres undefined) | -5 | -29 | -6 | 0 | 16 | .
COc1cc(C(=O)NCCCNC(=O)c2cc(OC)c(OC)c(OC)c2)cc(OC)c1OC | -11 | . | 3 | -21 | -6 | .
COC(=O)CC1COc2ccccc2N1C(=O)c1ccc(C(C)(C)C)cc1 (centres undefined) | 25 | 3 | 7 | 21 | 53* | 38
O=[N+]([O-])c1ccc(N2CCN(c3cccc(Cl)c3)CC2)cn1 | -23 | -14 | 2 | -8 | -5 | .
COc1ccc(/C=C/C(=O)O/N=C(\N)c2ccccc2)cc1OC | 15 | 6 | -7 | 0 | 18 | .
NNc1ncnc2scc(-c3ccc(Cl)cc3)c12 | 31 | 19 | -14 | 6 | 58* | 50*
COc1cc(CN2CCN(c3cccc(C)c3C)CC2)cc(Br)c1O | 21 | . | 10 | 26 | 55* | 45*
O=C(COc1ccccc1)Nc1ccc(S(=O)(=O)N2CCOCC2)cc1 | 32 | -7 | -11 | 24 | 22 | .
Cc1ccc(S(=O)(=O)N2CCN(C(=O)COC(=O)CCOc3cc(C)ccc3C)CC2)cc1 | 23 | -7 | 26 | 27 | 13 | .
CN(Cc1ccco1)c1ncnc2ccc(-c3ccc4c(c3)OCO4)cc12 | 7 | -10 | 0 | 22 | 51* | 42*
CCOc1ccccc1/C=C(\C#N)C(=O)NC1CC1 | 39 | . | -4 | 28 | 55* | 52*
O=C(CCl)N1c2ccccc2SCC1c1ccccc1 (centres undefined) | 29 | -4 | 18 | 0 | 54* | 51*
COCCn1c(SCC(=O)NC2CCCC2)nnc1C(C)C | 5 | -12 | 5 | -16 | 7 | .
S=C(NCc1ccccc1)NNc1ccccc1 | -3 | 13 | 0 | 8 | 8 | .
CC1CCN(c2ccc(-c3cccs3)nn2)CC1 | 38 | 22 | -2 | 37 | 68* | 72*
COc1cc2c(c(OC)c1OC)C(c1ccccc1C)CC(=O)O2 (centres undefined) | 5 | 5 | 3 | 3 | 55* | 21
CN(Cc1ccc(OC(F)F)cc1)C(=O)c1cccc(S(=O)(=O)N2CCN(Cc3ccccc3)CC2)c1 | . | -17 | 4 | . | . | .
CO/N=C/c1ccc(N2CCN(C(=O)c3ccc(F)cc3)CC2)c([N+](=O)[O-])c1 | 26 | 1 | -1 | 34 | 43 | .
CCCCCC(=O)c1ccc(O)cc1O | 33 | -34 | -3 | 25 | 54* | 47*
